# Source: PubChem BioAssay AID2012 (Sanford-Burnham Center for Chemical Genomics, 2009)
# The whole screen tested about 290,000 compounds, of which about 2,700 (0.93%) were called active. No rule for the calls is given here. The list comes from a sample in which actives are over-represented; it also holds similar structures and randomly drawn compounds.
# Target: Eukaryotic translation initiation factor 4H (Homo sapiens) (UniProt Q15056)
# Assay: human eIF4H binding inhibitors, primary screen, translation initiation inhibitor project, biochemical, uHTS, fluorescence polarization (AID 2012);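 also: calls also rest on retests at 20 µM and on dose response follow-up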
# Conditions: eIF4H fluorescence polarization binding assay, stronger effect = higher value
Structure (SMILES),inhibition (at 35 µM),"inhibition (confirmation average, at 20 µM)"
CCC(=NCCc1ccccc1)c1c(O)n(C2CCCCC2)c(=O)[nH]c1=O,-8% (inactive),–
Cc1cc(/C=C2/C(=O)NC(=O)N(Cc3ccco3)C2=O)c(C)n1-c1ccc(C(=O)O)cc1,84% (inactive),42.8%
CCC(=NCc1ccco1)c1c(O)n(Cc2ccccc2)c(=O)[nH]c1=O,67.3% (active),73.8%
COc1ccc(N2C(=O)/C(=C/c3ccco3)C(=O)NC2=S)cc1,74.6% (active),76.5%
Cc1ccc(C2CN(C)CC2C(=O)c2ccc(F)cc2)cc1 (centres undefined),-1.4% (inactive),–
COc1cccc(OC)c1C(=O)NC(=S)N1C[C@H]2C[C@H](C1)c1cccc(=O)n1C2,-6.5% (inactive),–
Cc1cccc(N2C(=O)NC(=O)/C(=C\c3cnn(-c4ccccc4)c3)C2=O)c1,-2.6% (inactive),–
Oc1cc2c(cc1CN1CCN(c3ccccc3)CC1)OCO2,-8.2% (inactive),–
CN(c1ccccc1)c1ccc([N+](=O)[O-])c2nonc12,9.8% (inactive),–
O=C(N/N=C/c1c(O)n(Cc2ccccc2)c(=O)[nH]c1=O)c1ccccc1,74.3% (active),67.6%
COc1ccc2[nH]c3c(c2c1)CCN[C@H]3C,-4.1% (inactive),–
O=c1c2ccccc2nc(/C=C/c2ccc(F)cc2)n1-c1ccccc1O,18.9% (inactive),–
CC(=O)Nc1ccc(C(=O)C(Cc2ccccc2)N(C)C)cc1 (centres undefined),-9.3% (inactive),–
CC1(C)Cc2c(C#N)c(N3CCNCC3)nc(-c3ccco3)c2CS1,84.6% (active),77.5%
O=C(O)COc1ccccc1/C=C1\C(=O)NC(=O)N(CCC2=CCCCC2)C1=O,94% (active),–
O=C1NC(=O)N(Cc2ccco2)C(=O)/C1=C\c1cccn1CCOc1ccccc1,49.4% (inactive),–
CCCCC(=O)N/N=C/c1c(O)n(CCC2=CCCCC2)c(=O)[nH]c1=O,26.1% (inactive),–
COc1cccc(N2C(=O)NC(=O)/C(=C\c3ccc([N+](=O)[O-])s3)C2=O)c1,73.8% (active),101%
CCCCn1c(=O)c(C(=O)Nc2ccccc2Cl)c(O)c2ccccc21,-6% (inactive),–
Cc1nc2ccccc2c(=O)n1-c1ccc(Cl)cc1Cl,1.9% (inactive),–
CC(=NCC1CCCO1)c1c(O)n(-c2ccccc2)c(=O)[nH]c1=O (centres undefined),-5.3% (inactive),–
O=C1NC(=O)N(c2ccccc2)C(=O)/C1=C/c1ccc([N+](=O)[O-])s1,70.5% (inactive),22.6%
COc1ccc(N=Cc2c(O)n(C)c(=O)[nH]c2=O)cc1,35.4% (inactive),–
O=c1[nH]c(=O)n(Cc2ccccc2)c(O)c1/C=N/Nc1c(F)c(F)c(F)c(F)c1F,92.3% (active),–
O=C(N/N=C/c1c(O)n(C2CC2)c(=S)[nH]c1=O)c1ccccc1,10.1% (inactive),–

Structure (SMILES),inhibition (at 35 µM),"inhibition (confirmation average, at 20 µM)"
CN(C)c1ccc(/C=C2\CC3C4CC=C5CC(O)CCC5(C)C4CCC3(C)C2=O)cc1 (centres undefined),3.9% (active),87.3%
CC1CCC(N(C)C2CCN(C)CC2)CC1 (centres undefined),-3.9% (inactive),–
O=c1[nH]c(=O)n(CCc2ccc(F)cc2)c(O)c1/C=N/N1CCCCC1,-3.1% (inactive),–
O=[N+]([O-])c1cnc2ccc3ccccc3c2c1,1.5% (inactive),–
CN(C)C(=O)Oc1ccc2c(c1)O/C(=C\c1ccccc1)C2=O,-7% (inactive),–
O=C1NC(=O)N(CCc2ccc(F)cc2)C(=O)/C1=C/C=C/c1ccccc1,4.2% (inactive),–
COc1ccc(CNCCc2ccc3c(c2)OCO3)c(OC)c1OC,18.8% (inactive),–
COc1ccc(CNCCc2c[nH]c3ccccc23)cc1OC,-0.9% (inactive),–
Cc1ccc(S(=O)(=O)N(C)c2ccc(C(=O)NCC3(N(C)C)CCCCC3)cc2)cc1,0.5% (inactive),–
O=c1[nH]c(=O)n(CCc2ccccc2)c(O)c1/C=N/N1CCOCC1,3.3% (inactive),–
CCN(CC)C(=O)c1ccc(NC(=O)c2sccc2-c2ccccc2)cc1,-5.8% (inactive),–
C=CCN1C(=O)NC(=O)/C(=C/c2ccc(OCC(=O)Nc3ccc(C)cc3)cc2)C1=O,-6.2% (inactive),–
CCCCC(=O)N/N=C/c1c(O)n(-c2ccccc2)c(=O)[nH]c1=O,12.9% (inactive),–
COc1ccc(CN2C(=O)NC(=O)/C(=C\c3ccc(OC)c(OC)c3OC)C2=O)cc1,9% (active),60.4%
CC(=O)c1c(O)n(C2CCCCCC2)c(=O)[nH]c1=O,82% (active),–
COc1cccc(C(=O)N2C[C@H]3C[C@@H](C2)c2cccc(=O)n2C3)c1,18.7% (inactive),–
c1ccc(CCNC2CCCCCC2)cc1,11% (inactive),–
Cc1cccc(NC(=O)N2CC3CC(C2)c2cccc(=O)n2C3)c1 (centres undefined),-1.5% (inactive),–
CN1CCC(OC(=O)c2cccc(F)c2)CC1,-5.1% (inactive),–
CC/C(=N\NC(=O)c1ccccc1O)c1c(O)n(Cc2ccccc2)c(=O)[nH]c1=O,43.2% (inactive),–
CCCCn1c(O)c(C(CC)=NCc2ccco2)c(=O)[nH]c1=O,9.5% (inactive),–
CCN1CCN(Cc2cc(OC)c3c(c2)OCO3)CC1,10.2% (inactive),–
CN(C)S(=O)(=O)c1cc(C(=O)N2CCC(C(=O)O)(c3ccccc3)CC2)ccc1Cl,-1.5% (inactive),–
O=C(Cc1ccc(Cl)cc1)NCCN1CCN(C(=O)Cc2ccc(Cl)cc2)CC1,-0.4% (inactive),–
CCN1C(=O)C(=Cc2c(C)n(CC(=O)NCC3CCCO3)c3ccccc23)C(=O)N(CC)C1=S (centres undefined),48.5% (inactive),–
